The record followed here is PubChem BioAssay (NCI).

Some test systems named below: SR leukemia; RPMI-8226 leukemia; OVCAR-8 ovarian; OVCAR-4 ovarian; IGROV1 ovarian; OVCAR-3 ovarian; HS 578T breast; T-47D breast; BT-549 breast; MDA-MB-435 melanoma; SW-620 colon; MCF7 breast; HCT-116 colon; HCC-2998 colon; KM12 colon; NCI/ADR-RES ovarian; OVCAR-5 ovarian; SK-OV-3 ovarian.
Holding throughout (experiment): NCI-60 one-dose screen, 48 h (100 = growth as untreated, 0 = no growth, -100 = all killed)
Holding throughout (settings): 10 µM unless noted

About 83,000 compounds went through this panel and 20% of them were active in at least one assay; those are over-represented in the sample as a whole.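 The test compound was applied at a single concentration to cells in 96-well plates for 48 hours, and percent growth was recorded.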 A number with no mark means an inactive call. The source made the active and inactive calls. Rule for the calls: active = growth percent below 10; inactive = the rest.

Consider `COc1cnc2c(c1)C(=O)c1c-2n(CCCNCCN2CCOCC2)c(=O)c2cc([N+](=O)[O-])ccc12`, for which the growth with SR leukemia was -0.128% (active); in the assay with RPMI-8226 leukemia, -14.5% (active); with OVCAR-8 ovarian it was 2.29% (active); with OVCAR-4 ovarian, -13.5% (active); with IGROV1 ovarian it was 15.6%; in the assay on OVCAR-3 ovarian, -25.9% (active). Further, the growth with HS 578T breast was 26.7%; with T-47D breast it was 15.7%; in the assay with BT-549 breast it was 13.4%; in the assay on MDA-MB-435 melanoma, 13.7%; in the assay with SW-620 colon, -55.2% (active); in the assay with MCF7 breast, 3.37% (active). Besides, the growth in the assay with HCT-116 colon was -60.4% (active); with HCC-2998 colon, -73.3% (active); in the assay with KM12 colon, -38.1% (active).

As for `NC(=O)NCC1CCCCC1`, the growth in the assay with SR leukemia was 99.4%; with RPMI-8226 leukemia it was 108%; in the assay on OVCAR-8 ovarian it was 114%; with OVCAR-4 ovarian, 102%; in the assay with IGROV1 ovarian, 101%; with OVCAR-3 ovarian, 109%. The growth in the assay on HS 578T breast was 112%; in the assay on NCI/ADR-RES ovarian, 95.1%; with T-47D breast it was 97.7%; in the assay on BT-549 breast, 104%; in the assay on MDA-MB-435 melanoma, 102%; in the assay with SW-620 colon it was 108%. The growth is 90.6% with MCF7 breast, 106% in the assay with HCT-116 colon, 95.5% with HCC-2998 colon and 102% in the assay with KM12 colon.

As to `COc1ccc(-c2nc3ncccn3c2-c2nc3ccc(Br)cc3[nH]2)cc1`, the growth was 61.1% in the assay with SR leukemia; 60.6% in the assay with RPMI-8226 leukemia; 95.6% in the assay with OVCAR-5 ovarian; 101% in the assay with OVCAR-4 ovarian; 105% with SK-OV-3 ovarian; 94% in the assay with IGROV1 ovarian. The growth with OVCAR-3 ovarian is 72.7%; with NCI/ADR-RES ovarian, 87.3%; with T-47D breast it was 77.8%; in the assay with BT-549 breast, 90.4%; with MDA-MB-435 melanoma, 68.1%; in the assay with SW-620 colon, 93.9%. Besides, the growth with MCF7 breast is 96.7%; in the assay with HCT-116 colon, 83%; with HCC-2998 colon, 97%; with KM12 colon, 84.5%.

For `COc1ccc(-c2cc(/C=C/C(=O)c3ccc(N)cc3)[nH]n2)cc1`, the growth was -20.2% (active) with SR leukemia; -29.9% (active) with RPMI-8226 leukemia; 54.5% in the assay with OVCAR-5 ovarian; 33.1% in the assay with OVCAR-4 ovarian; -8.64% (active) with SK-OV-3 ovarian; 32.8% in the assay on IGROV1 ovarian. Moreover, the growth in the assay with OVCAR-3 ovarian was -34.1% (active); in the assay on NCI/ADR-RES ovarian it was 17.5%; in the assay on T-47D breast, 21%; in the assay with BT-549 breast, 9.81% (active); in the assay on MDA-MB-435 melanoma it was 14.7%; with SW-620 colon it was -38.1% (active). Besides, the growth in the assay on MCF7 breast is 18.4%; with HCT-116 colon, 8.45% (active); in the assay on KM12 colon it was 3.29% (active).

For the molecule `O=S(=O)(NCCNc1cc(-c2cn(-c3ccccc3)nc2-c2cccc(O)c2)ccn1)c1ccc(Cl)cc1`, the growth was 2.36% (active) in the assay with SR leukemia; 12.8% in the assay on RPMI-8226 leukemia; 31% in the assay with OVCAR-8 ovarian; 53.5% in the assay with SK-OV-3 ovarian; 44.4% in the assay with IGROV1 ovarian; 43.2% with OVCAR-3 ovarian. The growth in the assay on HS 578T breast is 21.2%; with NCI/ADR-RES ovarian, 29.1%; in the assay with T-47D breast, 14.4%; in the assay on BT-549 breast, 50.7%; in the assay with MDA-MB-435 melanoma, 23.3%; with SW-620 colon it was 32.8%. The growth in the assay with MCF7 breast was 14.9%; in the assay on HCT-116 colon, 20.4%; in the assay with HCC-2998 colon, -42.8% (active); with KM12 colon it was 19.4%.

As to `O=C(c1ccccc1)C(CN1CCOCC1)c1ccccc1` (stereo not drawn), the growth in the assay with SR leukemia is -0.205% (active); in the assay on RPMI-8226 leukemia, -8.68% (active); in the assay with OVCAR-8 ovarian, 14.2%; in the assay with SK-OV-3 ovarian, 91.6%; with IGROV1 ovarian it was 7.53% (active); in the assay with OVCAR-3 ovarian, -10.7% (active). For the same molecule, the growth in the assay with HS 578T breast was 59.8%; in the assay with NCI/ADR-RES ovarian, 18.8%; in the assay on T-47D breast it was 64.3%; with BT-549 breast, 30.2%; with SW-620 colon, -45.2% (active); with MCF7 breast, 1.11% (active). The growth with HCT-116 colon was 3.3% (active); with HCC-2998 colon it was 54.4%; in the assay with KM12 colon, 20.8%.

Regarding `CC1c2ccccc2N(S(=O)(=O)c2ccccc2)C1C` (stereo not drawn), the growth in the assay with SR leukemia was 34.8%; in the assay on RPMI-8226 leukemia, 91.9%; with OVCAR-8 ovarian it was 103%; in the assay on SK-OV-3 ovarian, 91.2%; in the assay with IGROV1 ovarian it was 92.4%; with OVCAR-3 ovarian, 98.1%. The growth is 92.7% in the assay with HS 578T breast; 102% in the assay on T-47D breast; 6.95% (active) in the assay with MDA-MB-435 melanoma; 72.7% with SW-620 colon; 78.5% with MCF7 breast; 86.2% in the assay with HCT-116 colon. Moreover, the growth in the assay on HCC-2998 colon is 101%; in the assay with KM12 colon, 60%.

Regarding `Cn1cc(-c2nc(-c3cn(C)c4ncccc34)cs2)c2ccccc21`, the growth is 18.4% in the assay with SR leukemia; 39.6% with RPMI-8226 leukemia; 47.9% with OVCAR-8 ovarian; 43.2% with SK-OV-3 ovarian; 45% in the assay with IGROV1 ovarian; -17.8% (active) with OVCAR-3 ovarian. Further, the growth was 81% in the assay on HS 578T breast; 8.77% (active) in the assay on NCI/ADR-RES ovarian; 42% with T-47D breast; 48.3% in the assay with BT-549 breast; -18.6% (active) in the assay with MDA-MB-435 melanoma; 27% in the assay on SW-620 colon. Further, the growth in the assay with MCF7 breast was 15.9%; in the assay on HCT-116 colon, 14.6%; with HCC-2998 colon it was 67.4%; in the assay on KM12 colon, 22.5%.

On to `CCc1nnc(NC(=O)c2ccoc2COc2ccccc2)s1`, for which the growth with SR leukemia was 26.4%; with RPMI-8226 leukemia it was 30.8%; with OVCAR-8 ovarian it was 63.8%; with OVCAR-4 ovarian it was 92.2%; in the assay with SK-OV-3 ovarian, 75.9%; in the assay on OVCAR-3 ovarian it was 33.8%. Also, the growth with HS 578T breast was 62%; with NCI/ADR-RES ovarian, 12%; with T-47D breast, 45.7%; in the assay with BT-549 breast, 51.2%; in the assay with MDA-MB-435 melanoma, -26.1% (active); with SW-620 colon it was 24%. Further, the growth is 24% in the assay with MCF7 breast, 30.6% in the assay on HCT-116 colon and 31.6% in the assay with KM12 colon.

For the molecule `CN(C)CCCCC(C(=O)CBr)(c1ccccc1)c1ccccc1`, the growth is 8.41% (active) in the assay with SR leukemia; 25.8% in the assay on OVCAR-8 ovarian; 12.1% with OVCAR-4 ovarian; 44.4% with IGROV1 ovarian; -44% (active) with OVCAR-3 ovarian; 24.2% with HS 578T breast. The growth with NCI/ADR-RES ovarian is 43.9%; in the assay on T-47D breast, -54.2% (active); in the assay with BT-549 breast it was 24.3%; with MDA-MB-435 melanoma, 36.3%; with SW-620 colon it was -49.7% (active); in the assay with MCF7 breast it was 3.55% (active). For the same molecule, the results for the growth in the assay on HCT-116 colon, with HCC-2998 colon and with KM12 colon were -60.1% (active), 71.7% and 68.8%, respectively.
